Compounds without any hit were thinned out: in the full panel of roughly 83,000, 20% have a hit.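 For each line, cells grew in 96-well plates with the test compound present at a single concentration for 48 hours.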 Unmarked numbers belong to inactive results. Active and inactive are the calls of the source. How the source made its calls: active means growth percent below 10; inactive means the rest.
test system: OVCAR-5 ovarian; test: NCI-60 one-dose screen, 48 h (100 = growth as untreated, 0 = no growth, -100 = all killed); settings: 10 µM unless noted

C=C1C(=O)O[C@@H]2C[C@@H](C)[C@H](OC)CC(=O)[C@](C)(OC(C)=O)C[C@H](OC(=O)/C(C)=C\C)[C@@H]12 was tested. Which growth did it give?
The growth was 115%.

How did the growth turn out when O=C1[C@H]2Cc3c([nH]c4ccccc34)[C@@H](c3ccc(Cl)cc3)N2C(=O)CN1C1CCN(Cc2c(Cl)cccc2Cl)CC1 was run?
The growth was 98.1%.

For COc1ccc(Cn2cc3c(c2-c2ccccc2)CCCc2cnoc2-3)cc1, which growth is on record?
Its growth is 80.7%.

With COc1ccc(-c2oc3cc(O)cc(O)c3c(=O)c2OC)cc1O as the compound, how does the growth read?
Its growth is 59.8%.

N/C(=N\OC(=O)CSc1nc2ccccc2s1)c1ccc2ccccc2c1 was tested. Which growth did it give?
Its growth is 98.9%.

How did the growth turn out when CCOC(=O)C1=C(C)Nc2nc3ccccc3n2C1c1ccccc1 (stereo unspecified) was run?
The growth was 104%.

Which growth does the source give for CS(=O)(=O)c1ccc(-c2nn(-c3ccccc3)cc2/C=N/NC(=O)c2ccncc2)cc1 here?
Its growth is 107%.

Which growth does the source give for Cc1cc(O)c2c(c1)C(=O)C(c1c(C)cc3c(c1O)C(=O)C=CC3=O)=CC2=O here?
The growth was 117%.

N#Cc1c(NC(=O)c2ccccc2C(F)(F)F)sc2c1CCC(=O)C2 was tested. Which growth did it give?
The growth was 8.8% (active).

With CCOC(=O)C1=C(C)N=C2Sc3ccccc3N2C1c1ccccc1 (stereo unspecified) as the compound, how does the growth read?
The growth was 102%.

CN(C)c1ncc(/C=C2\SC(=S)N(Cc3ccccc3Cl)C2=O)s1 was tested. Which growth did it give?
Its growth is 87.9%.

Which growth does the source give for CCN1C(=O)N(CC)C2SC(N/N=C/c3ccc(OC)cc3)=NC21 (stereo unspecified) here?
Its growth is 36.8%.

Which growth does the source give for O=C1[C@@H]2Cc3c([nH]c4ccccc34)[C@H](c3c(Cl)cccc3Cl)N2C(=O)CN1C1CCN(Cc2c(F)cccc2F)CC1 here?
Its growth is 92.4%.

For CC1OC(O[C@@H]2[C@H](O)C(CO)OC(O[C@H]3COC(O[C@H]4CC[C@]5(C)[C@H]6CC[C@]78OC[C@@]9(CC[C@](C)(C=O)C[C@H]97)C(=O)C[C@@]8(C)[C@]6(C)CC[C@H]5C4(C)C)[C@@H](O)[C@@H]3O)[C@H]2OC2OC[C@@H](O)[C@@H](O)[C@@H]2O)[C@@H](O)[C@@H](O)[C@H]1O (stereo partly specified), which growth is on record?
The growth was 110%.

With CC(=O)NC(C)(C)C(=O)N1CCC[C@H]1C(=O)NC(C)(C)C(=O)N[C@@H](C)C(=O)NC(C)(C)C(=O)NC(C)(C)C(=O)N[C@@H](CCC(N)=O)C(=O)NC(C)(C)C(=O)N[C@H](C(=O)NC(C)(C)C(=O)NCC(=O)N[C@@H](CC(C)C)C(=O)NC(C)(C)C(=O)N1CCC[C@H]1C(=O)N[C@H](C(=O)NC(C)(C)C(=O)NC(C)(C)C(=O)N[C@@H](CCC(N)=O)C(=O)N[C@@H](CCC(N)=O)C(=O)N[C@H](CO)Cc1ccccc1)C(C)C)C(C)C as the compound, how does the growth read?
The growth was 45.2% [4.25 µM].

For CC1(C)CC[C@]2(C(=O)O)CC[C@]3(C)C(=CCC4[C@@]5(C)C[C@@H](O)[C@@H]6OC(c7cccc([N+](=O)[O-])c7)OC[C@@]6(C)C5CC[C@]43C)C2C1 (stereo partly specified), which growth is on record?
Its growth is 97.2%.

Which growth does the source give for Oc1ccccc1-c1nnc(SCc2ccc(O)c3ncccc23)n1-c1ccccc1 here?
The growth was 33%.

How did the growth turn out when O=c1c2c(O)cccc2oc2c3c(cc(O)c12)O[C@H]1OC=C[C@@H]31 was run?
The growth was 110%.

With O=C(CN1C(=O)S/C(=C\c2ccccc2)C1=O)Nc1ccc(C(=O)/C=C/c2cc3ccccc3nc2Cl)cc1 as the compound, how does the growth read?
Its growth is 99.5%.

For O=C(/C=C/c1cccc(O)c1)c1ccc(O)cc1, which growth is on record?
The growth was 91.4%.

ClC(Cl)c1nc(-c2cccs2)n2nc(-c3ccccc3)cc2n1 was tested. Which growth did it give?
Its growth is -8.51% (active).

Which growth does the source give for CC1OC(O[C@@H]2C(O)C(CO)OC(O[C@H]3COC(O[C@H]4CC[C@]5(C)[C@H]6CC[C@]78OC[C@@]9(CC[C@](C)(C=O)C[C@H]97)[C@H](O)C[C@@]8(C)[C@]6(C)CC[C@H]5C4(C)C)[C@@H](OC4OC(CO)[C@@H](O)[C@@H](O)[C@@H]4O)[C@@H]3O)[C@H]2OC2OC[C@@H](O)[C@@H](O)[C@@H]2O)[C@@H](O)[C@@H](O)[C@H]1O (stereo partly specified) here?
The growth was -78.7% (active).

How did the growth turn out when O=C(CCCCCCN1CC(=O)N2[C@@H](c3cc(F)cc(F)c3)c3[nH]c4ccccc4c3C[C@H]2C1=O)NO was run?
The growth was 66.4%.

For N=c1c2cc(-c3ccccc3)oc2ncn1/N=C/c1ccccc1, which growth is on record?
The growth was 83.5%.

How did the growth turn out when COc1cc(CNC(=O)/C=C/c2ccccc2)ccc1OCC(=O)NO was run?
Its growth is 102%.

C=C(C)[C@@H]1CC[C@]2(COS(C)(=O)=O)CC[C@]3(C)[C@H](CC[C@@H]4[C@@]5(C)CCCNC(C)(C)[C@@H]5CC[C@]43C)[C@@H]12 was tested. Which growth did it give?
The growth was 92.5%.

— PubChem BioAssay (NCI)
